According to PubChem BioAssay AID1159580 (chemical genetic matrix, 2015):
Several values for one entry are separate records, joined by “and”; a condition that tells them apart may be missing. Identical values can stand only once. Out of some 5,500 compounds screened, about 2,000 (36%) were called active. About 18% were inconclusive and are not listed. Cut-off read from the data, not from the text of the source: active = normalized growth mostly below about 0.91 (no sharp cut-off); inconclusive = no clear call, values can overlap the other calls; inactive = mostly above about 0.92. The list shows a part of the results.

Experiment: chemical genetic growth profiling, strain panel (AID 1159580);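 note: tested at 20 µM; growth read once vehicle control cultures reached saturation at 30 °C; 1 = growth at the plate median or of vehicle wells; lower values mean less growth of the strain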
Settings: S. cerevisiae deletion strains, growth OD

Measured: normalized growth

CC(C)CC1C(=O)N2CCC[C@H]2C2(O)O[C@](NC(=O)C3C=C4c5cccc6[nH]c(Br)c(c56)C[C@H]4N(C)C3)(C(C)C)C(=O)N12 (stereo partly specified)
inactive: locus YAL013W, strain DEP1, active compounds read low 0.989 | locus YAL021C, strain ccr4, active compounds read low 0.976 | locus YAL026C, strain drs2, active compounds read low 0.991 | locus YAL030W, strain snc1, active compounds read low 0.998 | locus YBL061C, strain skt5, active compounds read low 0.987 | locus YBR009C, strain hhf1, active compounds read low 0.996 | locus YBR021W, strain FUR4, active compounds read low 0.996 | locus YBR023C, strain chs3, active compounds read low 0.992 | locus YBR171W, strain sec66, active compounds read low 0.981 | locus YBR229C, strain ROT2, active compounds read low 0.993 | locus YBR231C, strain swc5, active compounds read low 0.968 | locus YBR279W, strain paf1, active compounds read low 0.988 | locus YCL011C, strain gbp2, active compounds read low 0.976 | locus YCL016C, strain dcc1, active compounds read low 0.995 | locus YCL029C, strain bik1, active compounds read low 0.961 | locus YCL069W, strain vba3, active compounds read low 0.997 | locus YCR088W, strain abp1, active compounds read low 0.99 | locus YDL005C, strain med2, active compounds read low 0.987 | locus YDL035C, strain GPR1, active compounds read low 0.993 | locus YDL040C, strain nat1, active compounds read low 0.984 | locus YDL074C, strain BRE1, active compounds read low 0.974 | locus YDL101C, strain DUN1, active compounds read low 0.988 | locus YDL134C, strain PPH21, active compounds read low 0.992 | locus YDL185W, strain tfp1, active compounds read low 0.947 | locus YDL192W, strain arf1, active compounds read low 0.965 | locus YDR001C, strain nth1, active compounds read low 0.972 | locus YDR069C, strain doa4, active compounds read low 0.983 | locus YDR101C, strain arx1, active compounds read low 0.984 | locus YDR137W, strain rgp1, active compounds read low 0.885 | locus YDR150W, strain NUM1, active compounds read low 0.976 | locus YDR159W, strain sac3, active compounds read low 0.989 | locus YDR162C, strain NBP2, active compounds read low 0.989 | locus YDR195W, strain ref2 0.962 | locus YDR297W, strain sur2, active compounds read low 0.976 | locus YDR318W, strain mcm21, active compounds read low 0.977 | locus YDR334W, strain swr1, active compounds read low 0.973 | locus YDR335W, strain msn5, active compounds read low 0.995 | locus YDR388W, active compounds read low 0.989 | locus YDR392W, strain spt3, active compounds read low 0.959 | locus YDR502C, strain sam2, active compounds read low 0.972 | locus YEL003W, strain gim4, active compounds read low 0.981 | locus YEL037C, strain rad23, active compounds read low 0.989 | locus YEL061C, strain CIN8 (second series), active compounds read low 0.995 | locus YEL061C, strain CIN8, active compounds read low 0.982 | locus YER015W, strain faa2, active compounds read low 0.972 | locus YER016W, strain bim1, active compounds read low 0.982 | locus YER110C, active compounds read low 0.964 | locus YER111C, strain swi4, active compounds read low 0.993 | locus YER155C, strain BEM2 (second series), active compounds read low 0.973 | locus YER155C, strain BEM2, active compounds read low 0.985 | locus YER167W, strain BCK2, active compounds read low 0.961 | locus YFR010W, strain ubp6, active compounds read low 1.01 | locus YGL078C, strain dbp3, active compounds read low 0.965 | locus YGL086W, strain mad1, active compounds read low 0.97 | locus YGL167C, strain pmr1, active compounds read low 0.974 | locus YGL173C, strain kem1, active compounds read low 1 | locus YGL227W, strain vid30, active compounds read low 0.994 | locus YGL240W, strain doc1, active compounds read low 0.943 | locus YGL248W, strain PDE1, active compounds read low 0.987 | locus YGL253W, strain hxk2, active compounds read low 0.993 | locus YGR078C, strain PAC10, active compounds read low 0.989 | locus YGR135W, strain pre9, active compounds read low 0.982 | locus YGR229C, strain SMI1, active compounds read low 1.01 | locus YGR252W, strain gcn5, active compounds read low 1.14 | locus YHR013C, strain ard1, active compounds read low 0.945 | locus YHR027C, strain rpn1, active compounds read low 0.962 | locus YHR030C, strain SLT2, active compounds read low 0.981 and 0.978 | locus YHR079C, strain IRE1 (second series), active compounds read low 0.982 | locus YHR079C, strain IRE1, active compounds read low 0.986 | locus YHR094C, strain hxt1, active compounds read low 0.966 | locus YHR129C, strain ARP1, active compounds read low 0.985 | locus YHR142W, strain chs7, active compounds read low 1.01 | locus YHR200W, strain rpn10, active compounds read low 0.976 | locus YIL066C, strain RNR3, active compounds read low 0.981 | locus YIL073C, strain SPO22, active compounds read low 0.925 | locus YIL125W, strain kgd1, active compounds read low 0.965 | locus YIR030C, strain dcg1, active compounds read low 0.987 | locus YJL092W, strain hpr5, active compounds read low 0.968 | locus YJL095W, strain BCK1 (second series), active compounds read low 0.999 | locus YJL095W, strain BCK1, active compounds read low 0.971 and 0.976 | locus YJL115W, strain asf1, active compounds read low 0.958 | locus YJL129C, strain trk1, active compounds read low 0.957 | locus YJL134W, strain LCB3, active compounds read low 0.983 | locus YJL154C, strain vps35, active compounds read low 0.979 | locus YJL164C, strain tpk1, active compounds read low 0.997 | locus YJL166W, strain qcr8, active compounds read low 0.996 | locus YJL168C, strain set2, active compounds read low 0.977 | locus YJL187C, strain SWE1 (second series), active compounds read low 0.979 | locus YJR043C, strain POL32, active compounds read low 0.995 | locus YJR066W, strain TOR1, active compounds read low 0.993 | locus YJR075W, strain HOC1, active compounds read low 0.992
